The text below walks through data of PubChem BioAssay (NCATS).

Results filed as inconclusive are left out. Active and inactive are the calls of the source. Calls come from the whole dose curve; as a rule, active = well fitted inhibition curve with a large enough effect; inconclusive = small, poorly fitted or top-dose-only effect; inactive = no such curve, though single readings can be large or run the other way.
% is set by controls: 0 for no effect and ±100 for the full control effect; potency is the fitted concentration of half-maximal effect.

In this assay the test system is Zika virus NS2B-NS3 protease (unlinked complex). Kind of assay: Primary screen GU Rhodamine qHTS for Zika virus inhibitors: Unlinked NS2B-NS3 protease assay (AID 1347159). Note: nearly all actives have a fitted effect of over 60% in size. The settings on record: Recombinant ZIKV NS2B-NS3 protease, Rhodamine110 substrate fluorescence; series mostly up to 107 µM; activity change, negative = inhibition: at the top concentration. Put shortly: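 Unlinked NS2B/NS3, 25 nM; Rhod110 peptide, 1.5 microM; compounds, up to 114 microM. Reaction run 15 min at RT in 10 mM Tris-HCl pH 8.0, 0.01% Tween 20; kinetic fluorescence change fitted with a 4-parameter Hill model.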
`C/C=C(\C)C(=O)O[C@H]1C=CC(=O)O[C@H]1/C=C/[C@H](O)[C@@H](C)O`: the “activity change, negative = inhibition” value is 47.7% (inactive).

Take `COc1c(C)c(OCC=C(C)C)cc2c1CNC2=O`: the “activity change, negative = inhibition” value is 1.48% (inactive).

On to `COc1c(C)c(OCC(O)C(C)(C)O)cc2c1CNC2=O` (stereo unspecified), for which the “activity change, negative = inhibition” value was -10.9% (inactive).

For `Oc1ccccc1-c1cc(-c2ccccc2F)[nH]n1`, the “activity change, negative = inhibition” value is -25.5% (inactive).

Turning to `CNC(=O)c1ccc2c(c1)CCO[C@H]2CCN1CCN(c2ccc(C(N)=O)cc2)CC1`, the “activity change, negative = inhibition” value is -1.19% (inactive).

For the compound `CC(C)C1NC(=O)C2CCCN2C1=O` (stereo unspecified), the “activity change, negative = inhibition” value was 12.4% (inactive).

In the case of `CC(=O)OC1CC(C(C)(C)O)OC2CCC3(C)OC4=C(C(=O)C=C5C(C)C(OC(C)=O)C6(C)C(C)OC546)C(O)C3C12C` (stereo unspecified), the “activity change, negative = inhibition” value was -10.3% [at 32.5 µM] (inactive).

As for `C=C[C@@](C)(CCC=C(C)C)O[C@@H]1O[C@H](CO[C@@H]2OC[C@H](O)[C@H](O)[C@H]2O)[C@@H](O)[C@H](O)[C@H]1O`, the “activity change, negative = inhibition” value was -11.5% [at 57.1 µM] (inactive).

For `O=C(/C=C/c1ccc(O)cc1)OCC1OC(O)C(OC2OC(CO)C(O)C(O)C2O)C(O)C1O` (stereo unspecified), the “activity change, negative = inhibition” value is 13.9% [at 57.1 µM] (inactive).

In the case of `COC(=O)C1=COC(OC2OC(CO)C(O)C(O)C2O)C2C(C)C(OC(=O)/C=C/c3ccc(O)cc3)C(O)C12` (stereo unspecified), the Potency was 28.2 µM (active).

`O=C(O)c1ccc(NC(=O)[C@H](CC2CCCC2)n2cnc(C(F)(F)F)c2)nc1`: the “activity change, negative = inhibition” value is -16.2% (inactive).

For the compound `C[C@@H]1O[C@@H](O[C@H]2[C@@H]3C=CO[C@@H](O[C@@H]4O[C@H](CO)[C@@H](O)[C@H](O)[C@H]4O)[C@@H]3[C@@]3(CO)O[C@@H]23)[C@H](O)[C@H](O)[C@H]1OC(=O)/C=C/c1ccc(O)cc1`, the “activity change, negative = inhibition” value was 10.3% [at 32.5 µM] (inactive).

Consider `CCCCNc1nc(N)c2[nH]c(=O)n(Cc3ccc(OCCN(C)C)nc3)c2n1`, for which the “activity change, negative = inhibition” value was 15.7% (inactive).

As for `CC1=C(CO)CC(C(C)C2CCC3C4CC=C5CC(OC6OC(COC7OC(CO)C(O)C(O)C7O)C(O)C(O)C6O)CC(O)C5(C)C4CCC23C)OC1=O` (stereo unspecified), the “activity change, negative = inhibition” value was 1% [at 32.5 µM] (inactive).

In the case of `Cc1cc(-c2nncc3c(C(C)(C)C)c(OCc4ncnn4C)nn23)no1`, the “activity change, negative = inhibition” value is -0.608% (inactive).

With `C[C@@H]1CC[C@]2(C(=O)O[C@@H]3O[C@H](CO[C@@H]4O[C@H](CO)[C@@H](O[C@@H]5O[C@@H](C)[C@H](O)[C@@H](O)[C@H]5O)[C@H](O)[C@H]4O)[C@@H](O)[C@H](O)[C@H]3O)CC[C@]3(C)C(=CCC4[C@@]5(C)C[C@@H](O)[C@H](O)[C@@](C)(CO)C5CC[C@]43C)C2[C@H]1C` (stereo partly specified), the “activity change, negative = inhibition” value is 27.7% [at 32.5 µM] (inactive).

For the compound `CC(=O)OCC1OC(O[C@H]2CC[C@]34C[C@]35CC(O)[C@]3(C)[C@@H]([C@H](C)CC/C=C(\C)C(=O)O)C(O)C[C@@]3(C)C5CC[C@H]4C2(C)C)C(O)C(O)C1OC1OCC(O)C(O)C1O` (stereo partly specified), the “activity change, negative = inhibition” value was 9.36% [at 32.5 µM] (inactive).

In the case of `CC(C)(O)[C@@H]1CC[C@]2(CO)[C@@H](O)CC[C@](C)(O)[C@H]2[C@@H]1O[C@@H]1O[C@H](CO)[C@@H](O)[C@H](O)[C@H]1O`, the “activity change, negative = inhibition” value is 0.176% [at 57.1 µM] (inactive).

Regarding `CCC(C)C(N)C(=O)NCCN1CCOCC1` (stereo unspecified), the “activity change, negative = inhibition” value was 0% (inactive).

Consider `C[C@@H]1O[C@@H](O[C@H]2[C@H](OC(=O)[C@]34CCC(C)(C)C[C@H]3C3=CCC5[C@@]6(C)CC[C@H](O[C@@H]7O[C@H](CO[C@@H]8OC[C@H](O)[C@H](O)[C@H]8O[C@@H]8OC[C@@H](O)[C@H](O)[C@H]8O)[C@@H](O)[C@H](O)[C@H]7O)C(C)(C)C6CC[C@@]5(C)[C@]3(C)C[C@H]4O)O[C@H](CO)[C@@H](O)[C@@H]2O)[C@H](O[C@@H]2O[C@H](CO)[C@@H](O)[C@H](O)[C@H]2O)[C@H](O)[C@H]1O[C@@H]1OC[C@@H](O)[C@H](O[C@@H]2OC[C@@H](O)[C@H](O)[C@H]2O)[C@H]1O` (stereo partly specified), for which the activity change, negative = inhibition was 2.96% [at 19.1 µM] (inactive).

`CC(=O)OC[C@]12[C@H](OC(C)=O)[C@H](OC(=O)c3ccccc3)[C@@H]3[C@@H](OC(C)=O)[C@]1(OC3(C)C)[C@H](C)C[C@H](OC(=O)c1ccccc1)[C@@H]2OC(=O)c1ccccc1`: the “activity change, negative = inhibition” value was 21.9% [at 32.5 µM] (inactive).

Consider `CC(=O)/C=C/C1(O)C(C)(C)CC(O)CC1(C)O` (stereo unspecified), for which the “activity change, negative = inhibition” value is 26.2% (inactive).

Take `OC[C@@]1(O)CO[C@H](OC[C@H]2O[C@@H](OCCc3ccccc3)[C@H](O)[C@@H](O)[C@@H]2O)[C@@H]1O`: the “activity change, negative = inhibition” value was -5.25% [at 57.1 µM] (inactive).

For `CC(C)CC[C@@H](O)[C@](C)(O)[C@H]1CC[C@@]2(O)C3=CC(=O)[C@@H]4C[C@@H](O)[C@@H](O)C[C@]4(C)[C@H]3CC[C@]12C`, the “activity change, negative = inhibition” value was 17% (inactive).

For the compound `O=C(/C=C/c1ccc(O)cc1)O[C@H]1[C@H](OC2CCCCC2O)O[C@H](CO)[C@@H](O)[C@@H]1O` (stereo partly specified), the “activity change, negative = inhibition” value was -18.2% [at 57.1 µM] (inactive).

`Cc1c(NC(=O)N2CCOCC2)ccc2c1c1ccccc1n2C(C)C`: the “activity change, negative = inhibition” value was -1.36% (inactive).
